Bioassay records deposited in PubChem by National Center for Advancing Translational Sciences (NCATS).
FLuc inh = inhibitors of firefly (Photinus pyralis) luciferase; 2.5% of 76,000 active; Potency, µM (titrated, usually from 115 µM), actives largely listed as inhibitors; AID 1347043; purified P. pyralis luciferase, luminescence, biochemical; also: nearly all actives have a fitted effect of over 65% in size
Target sequence (P08659 whole entry, looked up): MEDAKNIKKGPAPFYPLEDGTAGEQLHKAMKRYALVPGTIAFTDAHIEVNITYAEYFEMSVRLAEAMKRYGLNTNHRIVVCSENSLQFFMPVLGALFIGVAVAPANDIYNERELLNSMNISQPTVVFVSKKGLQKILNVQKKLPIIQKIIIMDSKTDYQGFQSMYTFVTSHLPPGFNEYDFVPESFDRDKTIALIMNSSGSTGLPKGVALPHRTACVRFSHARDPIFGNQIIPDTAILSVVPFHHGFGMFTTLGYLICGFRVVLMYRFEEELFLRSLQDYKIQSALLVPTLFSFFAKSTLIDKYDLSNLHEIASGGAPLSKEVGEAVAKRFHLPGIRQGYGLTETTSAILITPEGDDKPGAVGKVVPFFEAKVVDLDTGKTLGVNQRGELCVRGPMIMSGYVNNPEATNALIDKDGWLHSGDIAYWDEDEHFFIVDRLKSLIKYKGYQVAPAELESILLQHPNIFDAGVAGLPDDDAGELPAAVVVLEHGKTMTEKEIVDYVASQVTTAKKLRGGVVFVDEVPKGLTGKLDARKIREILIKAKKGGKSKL
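Inhibitors were tested against purified firefly luciferase in a biochemical, low-substrate format (both substrates at 10uM) and luminescence measured with a CCD imager.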
HEK293 tox = HEK 293 cell cytotoxicity; HEK 293 viability, ATP luminescence (CellTiter-Glo), 48-72 h; Potency, µM (titrated, usually from 115 µM), inactives show at the highest dose activity change, negative = cytotoxicity, usual class: inhibitors; 6.6% of 94,000 active; AID 1345083; also: nearly all actives have a fitted effect of over 60% in size
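Viability of HEK 293 cells, plated at 250 cells/well, was judged by cellular ATP after compound treatment for 48 or 72 hr. Luminescence was imaged 10 min after CellTiter-Glo addition at room temperature.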
SNCA expr inhib = reduces expression of the alpha-synuclein gene; HEK-293 SNCA-luciferase knock-in, luminescence, 24 h; Potency, µM (series often up to 57.2 µM), for the others: top-dose activity change, negative = inhibition, hits mostly inhibitors; 0.17% of 140,000 active; AID 1671194;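 also: plate controls were DMSO cells for no effect and cell-free wells for full effect; nearly all actives have a fitted effect of over 45% in size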
hNpr1 antagonist = blocks ANP-stimulated signaling of human Npr1 receptor; P16066; HEK293 hNpr1 GloSensor cGMP, ANP-stimulated luminescence; Potency, µM (doses to about 46.3 µM), without a hit: at the top dose activity change, negative = inhibition, usual class: inhibitors; 1.6% of 76,000 active; AID 1347048; calls by dose curve; also: nearly all actives have a fitted effect of over 60% in size
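Compound pre-incubated 30 min at room temperature on GloSensor-loaded HEK293 cells stably carrying hNpr1 and the pGS-40F cGMP biosensor. Stimulation uses hNppA at 0.1 nM final; luminescence is taken at baseline and 20 min post-agonist.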
NIH3T3 tox = cytotoxic compounds in NIH 3T3 cells | NIH 3T3 viability, CellTiter-Glo ATP luminescence, 48-72 h | 4.3% of 94,000 active | Potency, µM (series often up to 96.7 µM), inactives show top-dose activity change, negative = cytotoxicity, usual class: inhibitors | AID 1345082; also: nearly all actives have a fitted effect of over 55% in size
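First NIH 3T3 cells are plated at 400 cells/well; next compound is pinned in; then plates incubate 48 or 72 hr at 37 °C; finally CellTiter-Glo is added and luminescence read after 10 min.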
SNCA viab count = counter-screen for SNCA expression inhibitors: cell viability; HEK-293-SNCA-luc viability, GF-AFC fluorescence, 24 h; Potency, µM (doses to about 57.1 µM), for the others: top-dose activity change, negative = cytotoxicity, usual class: cytotoxic; 0.12% of 150,000 active; AID 1671193;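 also: 0% = DMSO-treated cells and -100% = medium-only wells without cells; nearly all actives have a fitted effect of over 30% in size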
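HEK-293-SNCA-luc cells (1500/well) plated 24 h, then exposed 24 h to a dilution series; GF-AFC added 30 min at 37C, fluorescence 405/540 nm; normalised to medium-only and DMSO wells, Hill fit.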
The depositor's hits bear a star; i = inactive; ? = inconclusive; . = not tested or not shown; [ ] = remark or other dose. This is a sample that favours compounds with a hit; in the whole collection about 7.4% have one here. Unless noted, calls follow the shape of the dose curve; as a rule, active = well fitted curve in the direction sought with a large enough effect; inconclusive = small, poorly fitted or top-dose-only effect, or another doubt; inactive = no such curve, though single readings can be large; an effect the other way counts as inactive or inconclusive. Unless noted, % is scaled to controls: 0 for no effect and ±100 for the full control effect; potency is read from the fitted curve at half-maximal effect.

SMILES	FLuc inh	HEK293 tox	SNCA expr inhib	hNpr1 antagonist	NIH3T3 tox	SNCA viab count
COc1ccc(-c2cc(-c3cccnc3)cn3cncc23)cc1	i	?	-6%[87.6 µM]	-18%[70.6 µM]	40µM*	-18%[87.6 µM]
Cc1sc2ccn(C)c(=O)c2c1C(=O)NCc1cccc(Br)c1	i	?	6%	-14%	-5%	6%
COCCn1cc(CN(C)CC(=O)N2CCCCCC2)ccc1=O	i	i	5%	3%	i	-1%
CCc1noc(-c2cccn3c(CNC(=O)Cc4ccc(C)cc4)nnc23)n1	i	i	3%	1%	-1%	-15%
Fc1ccccc1-c1cc2c(cn1)CN(Cc1cccnc1)CCN2	32µM*	?	?	-9%[70.6 µM]	-22%[138 µM]	-1%[87.6 µM]
O=C(Nc1ccccc1)c1ccc(Cn2ccn3nc4c(c3c2=O)CCCC4)cc1	i	16µM*	9%	-2%	?	-15%
COCCCNC(=O)C(C)(C)Oc1nn(Cc2cccc(Cl)c2)c2ccccc12	i	?	32µM*	?	?	?
COC(=O)C1=C(C)N=C2SC=C(CC(=O)NCc3cccc(F)c3)N2C1c1ccccc1Cl (stereo not given)	i	-28%	13%	?	-20%	3%
O=C(Cc1ccc(F)cc1)N1CCC2(C1)C(=O)N(CCc1ccccc1)c1ccccc12 (stereo not given)	i	45µM*	-16%	16%	?	-12%
COc1ccc(Nc2ccnc(N3CCC(C(=O)NCC(F)(F)F)CC3)n2)cc1	.	79µM*	-3%	.	?	-5%[12.5 µM]
Cc1ccc(-c2noc([C@@H]3C[C@H](NS(=O)(=O)c4ccc(Cl)cc4)CN3C)n2)cc1	22µM*	79µM*	38%[87.6 µM]	?	?	-13%[87.6 µM]
Cc1ccc(OCc2nc(C3CCCN3C(=O)NCC(C)C)no2)cc1 (stereo not given)	.	-12%	45%	.	-22%	8%
Cn1c(Cn2cnc3c2C(C)(C)OC3(C)C)nnc1C1CC(N)C1 (stereo not given)	i	i	3%	-2%	2%	2%
CC1=C[C@@H](CO)[C@H](C(C)C)C[C@H]1CC(=O)NCc1cc(F)cc(F)c1	i	?	3%[87.6 µM]	-3%[70.6 µM]	?	-1%[87.6 µM]
CC(C)N1C(=O)CO[C@H]2CCN(Cc3cccc(C#N)c3)CC[C@@H]21	i	?	-22%[87.6 µM]	-30%[70.6 µM]	?	-10%[87.6 µM]
CCS(=O)(=O)N1CCC2(CC1)NCCc1c2[nH]c2ccccc12	i	?	-11%	8%	-15%	2%[12.5 µM]
O=C1N(c2ccccc2)c2ccccc2C12CCN(Cc1ccccc1)C2 (stereo not given)	.	?	?	.	?	-2%
Cn1ncc2c(C(=O)NCCc3ccccc3)cc(-c3ccc(F)cc3)nc21	.	?	8%	.	?	-6%
O=C(CC1CCOC2(CCN(Cc3cccc(F)c3)CC2)C1)NC1CC1 (stereo not given)	i	16%	-22%	0%	-6%	-10%
COc1ccc(F)cc1-c1cccc(C(=O)NCCNC(=O)Nc2ccccc2)c1	.	50µM*	-22%	.	35µM*	-18%
O=C(NC1CCN(Cc2ccccc2)CC1)c1cccc2c1CCN2C(=O)c1ccccc1	i	40µM*	15%	-28%	?	-21%
CC1(c2ccccc2)N(Cc2ccc(O)cc2)C(=O)OC12CCN(C(=O)Cc1ccccc1)CC2 (stereo not given)	i	?	-10%	1%	?	3%
COc1ccc(F)cc1-c1ccc(CN2CCCCC2C(=O)NCc2ccccc2F)cc1 (stereo not given)	.	25µM*	.	.	?	.
CN(CC1CCN(CCc2ccc(F)cc2)CC1)C1CCC1	i	?	-1%	3%	-31%	2%
CC(=O)N1CCN(C(=O)C2(C)CCc3cnc(Nc4ccccc4)nc32)CC1 (stereo not given)	i	-1%[172 µM]	3%[87.6 µM]	-3%[70.6 µM]	?	2%[87.6 µM]
SMILES	FLuc inh	HEK293 tox	SNCA expr inhib	hNpr1 antagonist	NIH3T3 tox	SNCA viab count
COc1ccc(-c2nc(C)nc3c2CN(C(=O)c2ccccc2OC)CC3)cc1	.	2%	?	.	?	?
Cn1ncc2c(C(=O)C3CCN(Cc4ccccc4)CC3)cc(-c3ccccc3C(F)(F)F)nc21	.	20µM*	.	.	32µM*	.
CNC(=O)[C@@H]1CN(C(=O)c2nn(C)c3ccccc23)C[C@H]1CO	i	-39%	-16%	2%	-10%	-3%
CCC1(CC)CC1C(=O)N1CCc2onc(-c3cccc(F)c3)c2C1 (stereo not given)	i	45µM*	-10%	-26%	?	-10%
CN(C)CCNC(=O)c1nc(-c2ccc(N3CCN(C)CC3)cc2)cc2c1ccn2C	?	?	?	-1%[70.6 µM]	7.9µM*	?
N#Cc1ccc(CN2CCCCCNC(=O)[C@@H]3CCC[C@@H]32)cc1	i	79µM*	-13%	-9%	?	0%
CC(=O)c1cccc(NC(=O)O[C@@H]2CO[C@H]3[C@@H]2OC[C@@H]3Nc2nccc(-c3cccc(F)c3)n2)c1	?	35µM*	-4%	?	?	-21%
Cn1cc(CN2C[C@@H](F)[C@@H](OCc3nc4ccccc4n3C)C2)c2ccccc21	i	?	8%[87.6 µM]	?	?	0%[87.6 µM]
Cc1nc(CN2CC3(CCN(C)C3)c3cc(C(=O)NCc4cccs4)ccc32)cs1 (stereo not given)	i	?	-6%[87.6 µM]	-5%[70.6 µM]	79µM*	-7%[87.6 µM]
Cc1ccccc1-n1nc(C)c([C@H]2C=C[C@@H](OC(=O)NC(C)C)C2)c1C	i	?	-8%[87.6 µM]	-13%[70.6 µM]	25µM*	-5%[87.6 µM]
CC1=C[C@@H](CNC(=O)N2CCOCC2)[C@H](C(C)C)C[C@H]1Cc1nc2ccccc2n1C	i	63µM*	?	?	63µM*	?
Cc1nc(CN2Cc3nc(-c4cccc(C(F)(F)F)c4)ccc3OCC2=O)cs1	i	100µM*	?	-2%[70.6 µM]	79µM*	0%[87.6 µM]
CC1(COc2ccc3[nH]ccc3c2)COc2ccc(C(=O)Nc3cccnc3)cc2N1 (stereo not given)	i	100µM*	-28%[87.6 µM]	?	89µM*	-10%[87.6 µM]
C[S+](=O)([O-])CCn1ncc2cc(OCC3CCN(Cc4cccs4)CC3)ccc21	63µM*	?	0%[87.6 µM]	-1%[70.6 µM]	?	1%[87.6 µM]
COc1ccc(CC2CCN(C(=O)c3c(C)noc3-c3ccc4c(c3)OCO4)CC2)cc1	i	35µM*	-16%	?	25µM*	14%
